Publication PMC7862700, “An all-to-all approach to the identification of sequence-specific readers for epigenetic DNA modifications on cytosine”

Experiments:
Assay in all cases: DAPPL (digital affinity profiling via proximity ligation, sequencing); 10 mM Tris-HCl pH 7.5, 50 mM NaCl, 1 mM DTT, 4% glycerol, room temperature, 30 min; GST-TFs on glutathione beads, 16-mer random dsDNA library, 0.1% formaldehyde crosslink after washing; high values mean tight binding
Settings in all cases: protein: recombinant; tags: N-terminal GST; dsDNA, one strand shown
ERF = target: T1, ERF (Homo sapiens, UniProt P50548 1-548)
T1 sequence: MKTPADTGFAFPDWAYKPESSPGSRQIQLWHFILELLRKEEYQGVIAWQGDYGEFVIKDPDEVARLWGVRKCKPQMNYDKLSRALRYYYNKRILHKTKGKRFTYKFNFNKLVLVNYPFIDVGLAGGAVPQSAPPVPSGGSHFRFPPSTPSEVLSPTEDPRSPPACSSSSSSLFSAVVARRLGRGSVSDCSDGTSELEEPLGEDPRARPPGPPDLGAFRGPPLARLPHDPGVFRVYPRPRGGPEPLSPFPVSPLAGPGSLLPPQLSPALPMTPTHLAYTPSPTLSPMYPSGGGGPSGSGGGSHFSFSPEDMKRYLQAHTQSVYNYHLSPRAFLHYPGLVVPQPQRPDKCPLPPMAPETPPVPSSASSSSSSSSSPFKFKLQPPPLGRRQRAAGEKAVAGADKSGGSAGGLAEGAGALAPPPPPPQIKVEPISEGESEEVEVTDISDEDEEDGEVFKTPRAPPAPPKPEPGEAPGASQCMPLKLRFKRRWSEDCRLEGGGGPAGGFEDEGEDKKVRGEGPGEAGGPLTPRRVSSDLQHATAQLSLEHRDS
Summary of the method: (§1)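 GST fusions of human transcription factors were expressed in yeast and captured with glutathione beads. Once given DNA barcodes and pooled alongside a tag-only sample, they were incubated for 30 min at room temperature with 200 nmole of a random double-stranded 16-mer DNA library in Tris/NaCl/DTT/glycerol buffer, then washed, crosslinked (0.1% formaldehyde), proximity-ligated, PCR-amplified and sequenced on an Illumina NextSeq500. The binding signal of each hexamer is its read frequency for a factor divided by its frequency for the tag-only sample.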

ETV3L = target: T2, ETV3L (Homo sapiens, UniProt Q6ZN32 1-361)
T2 sequence: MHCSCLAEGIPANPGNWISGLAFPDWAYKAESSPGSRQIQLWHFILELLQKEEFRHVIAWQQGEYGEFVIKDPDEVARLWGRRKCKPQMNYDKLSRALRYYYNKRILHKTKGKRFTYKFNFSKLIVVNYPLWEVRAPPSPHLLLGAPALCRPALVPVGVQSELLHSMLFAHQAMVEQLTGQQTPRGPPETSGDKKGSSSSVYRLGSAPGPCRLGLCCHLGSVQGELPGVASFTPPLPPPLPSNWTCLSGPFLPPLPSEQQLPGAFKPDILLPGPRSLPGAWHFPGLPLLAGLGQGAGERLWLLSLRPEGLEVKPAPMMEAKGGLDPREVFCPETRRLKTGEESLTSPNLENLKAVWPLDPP
Summary of the method: as §1

ETS2 = target: T3, ETS2 (Homo sapiens, UniProt P15036 1-469)
T3 sequence: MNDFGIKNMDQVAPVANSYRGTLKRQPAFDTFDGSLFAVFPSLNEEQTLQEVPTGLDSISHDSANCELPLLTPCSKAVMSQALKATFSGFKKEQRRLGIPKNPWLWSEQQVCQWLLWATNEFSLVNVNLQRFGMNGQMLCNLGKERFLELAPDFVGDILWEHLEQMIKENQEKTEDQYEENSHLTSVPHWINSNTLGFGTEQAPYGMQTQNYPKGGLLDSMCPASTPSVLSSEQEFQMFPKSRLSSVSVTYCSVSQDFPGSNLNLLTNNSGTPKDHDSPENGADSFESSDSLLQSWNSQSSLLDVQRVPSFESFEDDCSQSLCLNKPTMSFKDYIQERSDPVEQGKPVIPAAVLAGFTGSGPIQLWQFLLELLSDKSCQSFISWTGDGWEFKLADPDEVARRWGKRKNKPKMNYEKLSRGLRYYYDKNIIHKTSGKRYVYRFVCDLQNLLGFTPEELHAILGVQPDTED
Summary of the method: as §1

SPDEF = target: T4, SPDEF (Homo sapiens, UniProt O95238 1-335)
T4 sequence: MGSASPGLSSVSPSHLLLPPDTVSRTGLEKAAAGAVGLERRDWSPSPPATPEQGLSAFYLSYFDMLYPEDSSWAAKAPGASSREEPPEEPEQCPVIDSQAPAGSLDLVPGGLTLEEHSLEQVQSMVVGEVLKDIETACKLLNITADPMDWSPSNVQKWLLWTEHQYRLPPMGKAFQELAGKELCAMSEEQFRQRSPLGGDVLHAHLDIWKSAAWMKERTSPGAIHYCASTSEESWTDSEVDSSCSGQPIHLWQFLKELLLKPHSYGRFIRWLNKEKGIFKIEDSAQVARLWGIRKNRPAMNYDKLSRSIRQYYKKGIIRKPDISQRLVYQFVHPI
Summary of the method: as §1

ETV7 = target: T5, ETV7 (Homo sapiens, UniProt Q9Y603 1-341)
T5 sequence: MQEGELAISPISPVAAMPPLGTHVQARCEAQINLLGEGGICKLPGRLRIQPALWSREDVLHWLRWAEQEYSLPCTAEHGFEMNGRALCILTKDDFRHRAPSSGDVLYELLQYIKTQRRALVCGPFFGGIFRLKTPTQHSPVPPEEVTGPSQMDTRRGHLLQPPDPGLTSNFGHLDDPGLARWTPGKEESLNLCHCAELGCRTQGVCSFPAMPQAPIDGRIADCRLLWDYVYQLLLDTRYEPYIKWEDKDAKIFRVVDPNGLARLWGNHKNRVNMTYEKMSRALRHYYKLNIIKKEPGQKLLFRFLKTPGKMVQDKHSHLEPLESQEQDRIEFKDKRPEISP
Summary of the method: as §1

ELF5 = target: T6, ELF5 (Homo sapiens, UniProt Q9UKW6-2 1-255)
T6 sequence: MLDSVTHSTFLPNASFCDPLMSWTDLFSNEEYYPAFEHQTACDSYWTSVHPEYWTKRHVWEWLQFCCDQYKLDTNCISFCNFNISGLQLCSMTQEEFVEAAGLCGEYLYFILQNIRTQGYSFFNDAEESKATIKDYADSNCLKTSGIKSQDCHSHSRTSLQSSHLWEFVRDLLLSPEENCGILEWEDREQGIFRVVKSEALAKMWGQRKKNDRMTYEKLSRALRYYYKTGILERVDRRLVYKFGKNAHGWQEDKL
Summary of the method: as §1

ETV3 = target: T7, ETV3 (Homo sapiens, UniProt P41162-2 1-143)
T7 sequence: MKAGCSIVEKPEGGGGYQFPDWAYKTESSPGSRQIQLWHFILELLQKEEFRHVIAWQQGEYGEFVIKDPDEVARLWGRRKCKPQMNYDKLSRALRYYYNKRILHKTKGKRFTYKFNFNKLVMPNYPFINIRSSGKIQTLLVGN
Summary of the method: as §1

ETV6 = ETV6 (Homo sapiens, UniProt P41212 1-452)
Summary of the method: as §1

ETV6, sequence (P41212 whole entry): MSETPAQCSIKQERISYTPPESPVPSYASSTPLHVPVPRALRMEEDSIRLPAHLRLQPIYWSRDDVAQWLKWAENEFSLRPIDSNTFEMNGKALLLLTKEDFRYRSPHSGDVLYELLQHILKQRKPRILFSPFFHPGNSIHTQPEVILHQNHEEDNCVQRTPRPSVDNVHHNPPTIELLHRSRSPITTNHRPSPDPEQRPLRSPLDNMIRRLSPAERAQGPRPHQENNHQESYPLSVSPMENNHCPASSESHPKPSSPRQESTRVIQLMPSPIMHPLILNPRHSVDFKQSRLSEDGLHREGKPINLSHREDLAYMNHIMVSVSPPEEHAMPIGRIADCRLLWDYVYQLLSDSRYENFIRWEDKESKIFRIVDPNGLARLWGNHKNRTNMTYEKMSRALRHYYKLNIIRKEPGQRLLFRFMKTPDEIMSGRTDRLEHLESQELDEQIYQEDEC

Row | Sequence | binding signal (ERF) | binding signal (ETV3L) | binding signal (ETS2) | binding signal (SPDEF) | binding signal (ETV7) | binding signal (ELF5) | binding signal (ETV3) | binding signal (ETV6)
1 | CTAGCA | 1.21 fold enrichment (6-mer frequency, TF over GST control) | 1.28 fold enrichment (6-mer frequency, TF over GST control) | 1.18 fold enrichment (6-mer frequency, TF over GST control) | 1.16 fold enrichment (6-mer frequency, TF over GST control) | 1.33 fold enrichment (6-mer frequency, TF over GST control) | 1.12 fold enrichment (6-mer frequency, TF over GST control) | 1.18 fold enrichment (6-mer frequency, TF over GST control) | 1.18 fold enrichment (6-mer frequency, TF over GST control)
2 | CAATAT | 1.28 fold enrichment (6-mer frequency, TF over GST control) | 1.26 fold enrichment (6-mer frequency, TF over GST control) | 1.28 fold enrichment (6-mer frequency, TF over GST control) | 1.34 fold enrichment (6-mer frequency, TF over GST control) | 1.27 fold enrichment (6-mer frequency, TF over GST control) | 1.2 fold enrichment (6-mer frequency, TF over GST control) | 1.33 fold enrichment (6-mer frequency, TF over GST control) | 1.23 fold enrichment (6-mer frequency, TF over GST control)
3 | ATCATC | 1.08 fold enrichment (6-mer frequency, TF over GST control) | 1.23 fold enrichment (6-mer frequency, TF over GST control) | 1.25 fold enrichment (6-mer frequency, TF over GST control) | 1.16 fold enrichment (6-mer frequency, TF over GST control) | 1 fold enrichment (6-mer frequency, TF over GST control) | 1.17 fold enrichment (6-mer frequency, TF over GST control) | 1.23 fold enrichment (6-mer frequency, TF over GST control) | 1.1 fold enrichment (6-mer frequency, TF over GST control)
4 | TTCCTT | 1.77 fold enrichment (6-mer frequency, TF over GST control) | 1.91 fold enrichment (6-mer frequency, TF over GST control) | 1.94 fold enrichment (6-mer frequency, TF over GST control) | 1.77 fold enrichment (6-mer frequency, TF over GST control) | 1.92 fold enrichment (6-mer frequency, TF over GST control) | 3.67 fold enrichment (6-mer frequency, TF over GST control) | 2.13 fold enrichment (6-mer frequency, TF over GST control) | 2.1 fold enrichment (6-mer frequency, TF over GST control)
5 | TTTTCC | 1.65 fold enrichment (6-mer frequency, TF over GST control) | 1.71 fold enrichment (6-mer frequency, TF over GST control) | 1.69 fold enrichment (6-mer frequency, TF over GST control) | 1.67 fold enrichment (6-mer frequency, TF over GST control) | 1.78 fold enrichment (6-mer frequency, TF over GST control) | 2.37 fold enrichment (6-mer frequency, TF over GST control) | 1.82 fold enrichment (6-mer frequency, TF over GST control) | 2.08 fold enrichment (6-mer frequency, TF over GST control)
6 | CTGTAT | 1.29 fold enrichment (6-mer frequency, TF over GST control) | 1.24 fold enrichment (6-mer frequency, TF over GST control) | 1.22 fold enrichment (6-mer frequency, TF over GST control) | 1.44 fold enrichment (6-mer frequency, TF over GST control) | 1.25 fold enrichment (6-mer frequency, TF over GST control) | 1.34 fold enrichment (6-mer frequency, TF over GST control) | 1.32 fold enrichment (6-mer frequency, TF over GST control) | 1.31 fold enrichment (6-mer frequency, TF over GST control)
7 | CTCTTC | 1.62 fold enrichment (6-mer frequency, TF over GST control) | 1.89 fold enrichment (6-mer frequency, TF over GST control) | 1.65 fold enrichment (6-mer frequency, TF over GST control) | 1.59 fold enrichment (6-mer frequency, TF over GST control) | 1.56 fold enrichment (6-mer frequency, TF over GST control) | 2.07 fold enrichment (6-mer frequency, TF over GST control) | 1.75 fold enrichment (6-mer frequency, TF over GST control) | 1.84 fold enrichment (6-mer frequency, TF over GST control)
8 | GCCTCT | 1.25 fold enrichment (6-mer frequency, TF over GST control) | 1.32 fold enrichment (6-mer frequency, TF over GST control) | 1.25 fold enrichment (6-mer frequency, TF over GST control) | 1.3 fold enrichment (6-mer frequency, TF over GST control) | 1.35 fold enrichment (6-mer frequency, TF over GST control) | 1.27 fold enrichment (6-mer frequency, TF over GST control) | 1.34 fold enrichment (6-mer frequency, TF over GST control) | 1.35 fold enrichment (6-mer frequency, TF over GST control)
